# Measured values taken from PubChem BioAssay AID602383 (National Center for Advancing Translational Sciences (NCATS), 2012).
# The source made the active and inactive calls. Calls follow the shape of the dose curve; as a rule, active = well fitted curve in the direction sought with a large enough effect; inactive = no such curve, though single readings can be large or run the other way.
# Biological target: Pyruvate kinase PKM (Homo sapiens) (UniProt P14618)
# Experiment: qHTS for Activators of Human Muscle Isoform 2 Pyruvate Kinase: Muscle Isoform 1 Assay
# Conditions: purified hPK-M1, ATP generation, Kinase-Glo luminescence, 1 h; series mostly up to 58.2 µM
# Method: Human pyruvate kinase muscle isoform 1 (hPK-M1) enzyme was supplied as a highly purified (>95% pure) preparation from Harvard Medical School and assayed for its ability to generate ATP from ADP using phosphoenolpyruvate (PEP) as a substrate. ATP generation was detected in a coupled reaction by luciferase-mediated luminescence, an ATP-dependent process. Pyruvate kinase substrates, PEP and ADP, were present in the assay at Km and approximately 10-fold below Km respectively. The enzyme was assayed at an intermediate level of activity to screen for both inhibitors and activators. NIH Chemical Genomics Center [NCGC] NIH Molecular Libraries Probe Centers Network [MLPCN] MLPCN Grant: MH085679 Assay Submitter (PI): Matthew G. Vander Heiden, Harvard Medical School
# Three uL of substrate mix (at r.t.) in assay buffer (50 mM Imidazole pH7.2, 50 mM KCl, 7 mM MgCl2, 0.01% Tween 20, 0.05% BSA) was dispensed into white solid bottom 1,536 well microtiter plates so that the final concentrations of substrates in the assay were 0.1 mM ADP and 0.5 mM PEP. 23 nL of compound were delivered by a pin tool and 1 uL of enzyme mix (final concentration of 1 nM) in assay buffer (4 degree Celsius) was added. Plates were incubated at room temperature for 1 hour. Two uL of detection mix (Kinase-Glo, Promega; at 4 degree Celsius protected from light) was added and luminescence read by a ViewLux (Perkin Elmer) at 1 second exposure/plate. Data were normalized to the uninhibited (row 31). Additionally, a no enzyme and 5-fold enzyme control was dispensed in row 32, split equally between the two conditions.
# Sequence of Pyruvate kinase PKM (Homo sapiens) (P14618 whole entry, looked up, canonical isoform): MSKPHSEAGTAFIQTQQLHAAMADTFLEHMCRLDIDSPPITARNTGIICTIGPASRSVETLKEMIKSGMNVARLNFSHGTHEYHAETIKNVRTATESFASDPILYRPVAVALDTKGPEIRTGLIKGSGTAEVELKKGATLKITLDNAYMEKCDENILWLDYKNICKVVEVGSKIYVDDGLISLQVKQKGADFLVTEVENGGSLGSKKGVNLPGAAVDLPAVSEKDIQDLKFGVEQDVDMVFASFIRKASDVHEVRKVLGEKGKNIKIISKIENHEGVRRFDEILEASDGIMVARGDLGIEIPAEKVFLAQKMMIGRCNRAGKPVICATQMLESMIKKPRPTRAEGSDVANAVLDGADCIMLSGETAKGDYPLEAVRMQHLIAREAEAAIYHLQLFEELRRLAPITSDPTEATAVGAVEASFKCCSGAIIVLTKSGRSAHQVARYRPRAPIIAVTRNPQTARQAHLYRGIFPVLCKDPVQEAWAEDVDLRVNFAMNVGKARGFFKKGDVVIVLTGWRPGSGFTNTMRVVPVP
row,Structure (SMILES),outcome
1,Cc1cc2c(s1)c1cnn(Cc3c(Cl)ccc(C)c3F)c(=O)c1n2C,inactive
2,Cc1cc2c(s1)c1cnn(Cc3cc(F)ccc3F)c(=O)c1n2C,inactive
3,COc1cccc(Cn2ncc3c4sc(S(C)=O)cc4n(C)c3c2=O)c1 (stereo unspecified),inactive
4,Cc1cc2c(s1)c1cnn(Cc3cc(F)c(F)cc3F)c(=O)c1n2C,inactive
5,Cc1cc2c(s1)c1cnn(Cc3ccc(F)cc3F)c(=O)c1n2C,inactive
6,Cn1c2cc(S(C)=O)sc2c2cnn(Cc3cccc(N)c3)c(=O)c21 (stereo unspecified),inactive
